Data from PubChem BioAssay (NCI).
About 83,000 compounds went through this panel and 20% of them were active in at least one assay; those are over-represented in the sample as a whole.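 Negative percent growth values reflect cell death: -40 means 40% of the cells present at the start died, and -100 means all died.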 Unmarked numbers belong to inactive results. Calls of active or inactive are those of the source. Rule for the calls: active = growth percent below 10; inactive = the rest.

What follows are molecules tested on SK-MEL-28 melanoma (assay: NCI-60 one-dose screen, 48 h (100 = growth as untreated, 0 = no growth, -100 = all killed)). Details: 10 µM unless noted.

Row | SMILES | growth
1 | CCN(C(=O)N1CCN(c2cc3c(cc2F)c(=O)c(C(=O)O)cn3C2CC2)CC1)c1nc(-c2ccc(Cl)cc2)cs1 | 40%
2 | Fc1ccc2[nH]cc(-c3nonc3-c3c[nH]c4ccc(Br)cc34)c2c1 | 61.8%
3 | N#Cc1cccc(F)c1 | 117%
4 | Cc1cnc(C(=O)NNc2nc3sc4c(c3c(=O)n2C)C(C)CCC4)cn1 (stereo not drawn) | 8.43% (active)
5 | O=C(O)[C@@H]1c2ccccc2-c2ccccc2[C@H]1C(=O)O | 102%
6 | CN[C@]12CC3(C=CC(=O)C=C3)O[C@@]1(Cc1ccc(OC)cc1)N(C)C(=O)N2 | 18.1%
7 | Cc1ccccc1/C=C1\CN(C(=O)OC(C)(C)C)C/C(=C\c2ccccc2C)C1=O | 55.5%
8 | CCc1n(Cc2ccc3ccccc3c2)cc[n+]1Cc1ccc2ccccc2c1 | 2.03% (active)
9 | CCCCCCCCn1ccc2cc(NC(=O)CN3CCN(c4nc(C)cc(Cl)n4)CC3)ccc21 | 98%
10 | COc1ccc(-c2nc3c(c(-c4ccccc4)nn3-c3ccccc3)c(-c3ccc(N4CCOCC4)cc3)c2C#N)cc1 | 100%
11 | CCC(=C(c1ccc(OCCN2CCCC2)cc1)c1ccc(OCCN2CCCC2)cc1)c1ccc(Cl)cc1 | -81.7% (active)
12 | CCOC(=O)Cn1c(O)c(N=Nc2ccc(S(N)(=O)=O)cc2)c2cc(Br)ccc21 | 85.2%
13 | C=C1C(=O)O[C@H]2[C@H]1CC/C(COC(=O)CCSCCC(=O)OC/C1=C/CC[C@@]3(C)O[C@H]3[C@H]3OC(=O)C(=C)[C@@H]3CC1)=C\CC[C@@]1(C)O[C@@H]21 | -35.6% (active)
